Hit rate of the full screen: of about 360,000 compounds, about 17,000 (4.7%) were called active. Not shown: some 5% with an inconclusive outcome. Many of the other results were omitted from the sample, so actives are more common in it than they were. Values without a mark were called inactive. No stated cut-off is given here; in the data, active means activity change below about -50%; inconclusive means mostly about -30% to -49%; inactive means weaker than that.
Test: qHTS for Inhibitors of Inflammasome Signaling: IL-1-beta AlphaLISA Primary Screen
Settings: THP-1 LPS/ATP IL-1B secretion, 16 h; at 57.5 µM, hits give low values
In short: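 THP-1 cells pretreated 1 hr with compounds (up to 57.5 uM final), then stimulated with LPS (250 ng/mL final) plus ATP (1.25 mM final); secreted IL-1B measured by AlphaLISA after 16 hr, decreased signal indicating inhibition.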
On the % scale 0 is the no-effect control and ±100 the full control effect.

SMILES | activity change
CC(C)=C1SC(N2CCN(c3cccc(C)c3)CC2)=NC1=O | -56.9% (active)
COc1ccc(-c2csc(Nc3ccc(O)cc3)n2)cc1 | -79.3% (active)
O=C(Cc1ccc([N+](=O)[O-])cc1)NCCS(=O)(=O)N1CCN(c2ccccc2)CC1 | 16.3%
CCCC[C@@H]1CN=C(N)N1CCCC | 15.9%
COc1ccc(-c2csc3ncnc(N4CCN(S(=O)(=O)c5cccc(F)c5)CC4)c23)cc1 | -1.57%
Cc1ccccc1Nc1nc(-c2cccnc2)cs1 | -83.1% (active)
COc1ccc(C2c3[nH]c4ccccc4c3CCN2CCCn2cccn2)cc1C (stereo unspecified) | -18.9%
COc1cccc(NC(=O)C2(C)CCN2C(=O)CCC2CCCC2)c1 (stereo unspecified) | 12.2%
Cc1c(NC(=O)C(=O)N/N=C/c2cccs2)c(=O)n(-c2ccccc2)n1C | -21.9%
NS(=O)(=O)c1ccc(CCNC(=S)Nc2ccc(S(N)(=O)=O)cc2)cc1 | -3.65%
COc1cc(OC)c(C(=O)NCc2ccc3c(c2)OCO3)cc1OC | 38%
CN(c1ccc(OCC(=O)NC2=NCCS2)cc1)S(=O)(=O)c1ccc(F)cc1 | 12%
Cc1cc(C)cc(C(=O)NC(CC(N)=O)c2ccc(N3CCC(N4CCCCC4)CC3)c([N+](=O)[O-])c2)c1 (stereo unspecified) | -16.2%
COc1ccc(C(=O)C(C)OC(=O)c2cccc(S(=O)(=O)Nc3c(C)n(C)n(-c4ccccc4)c3=O)c2)cc1 (stereo unspecified) | -73.2% (active)
O=C(c1cn2ccccc2n1)N1CCc2c([nH]c3ccccc23)C1c1ccccn1 (stereo unspecified) | -15.2%
O=C(c1ccc2c(c1)C(=O)N(Cc1ccncc1)C2=O)N1CCN(S(=O)(=O)c2ccc(OC(F)(F)F)cc2)CC1 | 8.07%
CC1Cc2[nH][nH]c(=O)c2C(C2CC2)O1 (stereo unspecified) | -5%
CC(C)(O)C1=C[N+](=O)CC=C1 | 16.1%
C[C@H](O)[C@@H]1C(=O)N2CCc3c([nH]c4ccccc34)[C@@H]2C[C@@H]1N(C)C(=O)Nc1ccc(F)cc1 | -16.5%
CN(CC(=O)NCc1ccc2c(c1)OCO2)CC(=O)Nc1ccc(F)c(F)c1F | -7.29%
NNC(=O)C1CCCn2c1nc1sc3c(c1c2=O)CCCC3 (stereo unspecified) | 0%

SMILES | activity change
OC(COc1ccc(Br)cc1)CN1CCCC1 (stereo unspecified) | -27.2%
O=C1NC[C@H](CCCCN2C[C@H](Cc3ccc(O)cc3)N(CCc3ccccc3)C(=O)C2=O)N(CCc2ccccc2)C1=O | 4.59%
CCc1c(N=O)c(-c2ccccc2)n(O)[n+]1[O-] | -4.78%
COc1ccc(Nc2cc(=O)oc3ccccc23)cc1 | 34.3%
CCCCn1nnnc1C1(C)CCC(=O)N1Cc1ccc(OC)c(OC)c1 (stereo unspecified) | 0%
CC(=O)Nc1ccc(S(=O)(=O)NC(C)C(=O)OCCOc2ccc(F)cc2)cc1 (stereo unspecified) | -84.9% (active)
COc1ccc(NC(=O)C(c2ccncc2)n2c(=O)c(-c3cc4ccccc4[nH]3)nc3ccccc32)cc1 (stereo unspecified) | -12%
CC(C)CCOc1ccc(C(=O)Nc2cc(S(=O)(=O)N3CCOCC3)ccc2N2CCOCC2)cc1 | -18.6%
COc1cc(N/C=C2\CC(=O)NC(C)=C2C#N)cc(OC)c1OC | 18.8%
Cc1cc(C)nc(-n2ncc3c2CC(c2ccc(C(C)C)cc2)CC3=O)n1 (stereo unspecified) | -85.9% (active)
CC(C)N1C(=O)c2ccccc2NC(=O)C1C(=O)NCc1cccs1 (stereo unspecified) | 0%
CCCCn1c(N)c(N(CC(C)C)C(=O)c2ccc(-n3c(C)ccc3C)cc2)c(=O)[nH]c1=O | -61.6% (active)
COc1ccc(Sc2ccc(NC(=O)c3cccc(Cl)c3)cc2C#N)cc1 | -1.44%
Cc1cc(=O)oc2c3c(cc(OCC(=O)NCCC(=O)N[C@@H](C)C(=O)O)c12)OC(C)(C)CC3 | -0.546%
CCN1C(=O)[C@@H]2[C@@H](c3ccc(-c4ccc(OC)cc4)c(OC)c3)N3CCC[C@@]3(C(=O)OC)[C@@H]2C1=O | -7.49%
Cn1c(=O)c2c(nc(SCC(=O)Nc3ccccc3N3CCCCC3)n2C)n(C)c1=O | -57.3% (active)
O=C1Nc2ccccc2NC(c2ccc3c(c2)OCO3)=C1N(Cc1ccc(F)cc1)C(=O)c1ccco1 | -23.7%
Cc1ccc(-c2ccnc3nc(Sc4ncc(C(F)(F)F)cc4Cl)nn23)cc1 | -65.2% (active)
CCCNC(=O)C1(C)CCCN(C(=O)c2cccc(OC(C)=O)c2C)C1 (stereo unspecified) | 1.04%
c1cnc(N2CCN(c3ccc4ccccc4n3)CC2)nc1 | -50.1% (active)
CCOc1ccc(OCc2ccc(C(=O)Nc3cccc(C)n3)o2)cc1 | -69% (active)

SMILES | activity change
CCC(C(=O)NC1CCCC1)N(C(=O)c1snc(C(N)=O)c1N)c1ccc2c(c1)OCCO2 (stereo unspecified) | -12.2%
c1ccc(CNCc2ccc(CNCc3ccccc3)cc2)cc1 | -20.3%
COc1ccc(C/C(C)=N/NC(=O)c2cc(C)oc2C)cc1 | -3.42%
CCOC(=O)[C@]12CCCC=C1N(Cc1cccc3ccccc13)C(=O)[C@H](CC(=O)NCC13CC4CC(CC(C4)C1)C3)C2 | -26.5%
COc1ccccc1-n1nnnc1SCC(=O)NC(=O)Cc1ccccc1 | 4.79%
Cc1cccn2c(=O)c(/C=C(\C#N)S(=O)(=O)c3ccc(Cl)cc3)c(N3CCC(C(N)=O)CC3)nc12 | 0%
CCCCN(Cc1ccccc1)C(=O)C1CCN(Cc2sccc2C)CC1 | -20.5%
CC(CC(=O)O)C(=O)c1ccc(Cl)c([N+](=O)[O-])c1 (stereo unspecified) | -17.6%
CCc1nc(C)ccc1OCC(=O)N(CC)CC | 6.9%
CCCCCCCCN1C(=O)[C@H](CC(=O)NCc2cccc3ccccc23)C[C@@]2(C(=O)OC)CCCCC=C12 | -30%
O=C(NCc1ccc(Cl)c(Cl)c1)c1cccnc1 | 3.6%
COc1cc(C2c3cc4c(cc3C(O)C3COC(=O)C23)OCO4)cc(OC)c1OC (stereo unspecified) | -3.2%
Cc1ccc(C=O)c([B-](F)(F)F)c1 | 5.57%
Cc1ccsc1/C=C1\SC(N2CCOCC2)=NC1=O | -26%
CC1=NOC(=O)/C1=C\c1ccccc1 | 11.9%
COc1cc2c(cc1OC)CN(C(C)C(=O)Nc1cccc(S(=O)(=O)N3CCOCC3)c1)CC2 (stereo unspecified) | -4.78%
O=C(CCCN1C(=O)CCC1=O)Nc1ccc(Cl)c(C(F)(F)F)c1 | 3.74%
COc1cc(CNC2CCCC2)c(Br)cc1OCc1ccccc1 | -92.7% (active)
C/C(=C\C(=O)c1ccccc1)Nc1cccc(O)c1 | -52.1% (active)

Reference: PubChem BioAssay AID743279 (National Center for Advancing Translational Sciences (NCATS), 2014)
